Bioassay records deposited in PubChem BioAssay by National Center for Advancing Translational Sciences (NCATS).
TDP1 cell CPT – growth inhibition of DT40 Tdp1-/-;hTDP1 cells with camptothecin (screen for TDP1 inhibitors) | chicken DT40 Tdp1-/-;hTDP1 cells + 20 nM CPT, ATP luminescence, 48 h | Potency, µM (doses to about 46.2 µM), inactives show at the highest dose activity change, negative = growth inhibition, actives largely listed as inhibitors | 12% of 420,000 active; further: potency means the concentration at half of the fitted maximal effect; nearly all actives have a fitted effect of over 55% in size
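Chicken DT40 Tdp1-/- cells stably complemented with human TDP1 were seeded at 400 cells/well in medium containing 20 nM camptothecin, exposed to pin-transferred compounds, and grown at 37 °C for at least 48 hr. Viability was read as ATP luminescence.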
RORg inh – blocks mouse ROR gamma transcriptional activity. Drosophila S2 Gal4-RORgamma UAS-luciferase reporter, 20 h. AID 2551. Potency, µM (titrated, usually from 53.6 µM), without a hit: at the highest dose activity change, negative = inhibition, most hits filed as inhibitors. P51450. 5.4% of 310,000 active; further: potency means the concentration at half of the fitted maximal effect; nearly all actives have a fitted effect of over 60% in size
Target sequence (P51450 whole entry, looked up, the tested form may be a part): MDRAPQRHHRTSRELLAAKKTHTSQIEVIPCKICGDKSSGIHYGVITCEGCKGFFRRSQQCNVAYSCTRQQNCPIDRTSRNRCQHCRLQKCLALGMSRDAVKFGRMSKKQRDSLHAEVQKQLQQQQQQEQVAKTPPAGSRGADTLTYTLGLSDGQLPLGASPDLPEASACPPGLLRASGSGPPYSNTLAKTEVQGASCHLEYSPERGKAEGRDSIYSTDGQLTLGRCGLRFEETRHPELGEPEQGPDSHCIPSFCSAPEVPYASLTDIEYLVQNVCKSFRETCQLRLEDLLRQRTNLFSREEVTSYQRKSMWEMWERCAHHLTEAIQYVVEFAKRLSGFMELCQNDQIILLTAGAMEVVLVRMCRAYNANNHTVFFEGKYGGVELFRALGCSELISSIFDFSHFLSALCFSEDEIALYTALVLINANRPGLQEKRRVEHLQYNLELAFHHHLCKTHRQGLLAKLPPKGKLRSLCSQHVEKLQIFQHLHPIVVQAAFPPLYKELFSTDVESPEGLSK
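Using a luciferase readout, inhibitors were identified by reduced reporter activity in Drosophila cells coexpressing a copper-inducible Gal4–ROR gamma fusion and UAS-driven Photinus luciferase, incubated 20 hr after 700 uM copper sulfate.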
IL1B secr inh – inflammasome signaling inhibition, IL-1 beta readout; THP-1 LPS/ATP IL-1B secretion, AlphaLISA, 16 h; hits give low values; activity change, % at 57.5 µM; 4.7% of 360,000 active; AID 743279; in the data active means activity change below about -50%; inconclusive means mostly about -30% to -49%
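Secreted IL-1B measured by AlphaLISA bead assay after 16 h compound exposure of THP-1 cells; compounds (final up to 57.5 uM) added 1 h before LPS (250 ng/mL) and ATP (1.25 mM) stimulation; lower signal means less secretion.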
ELG1 repair inh – inhibitors of ELG1-dependent DNA repair in HEK293T cells; Potency, µM (doses to about 46.1 µM), inactives show at the highest dose activity change, negative = inhibition, usual class: inhibitors; AID 504467; HEK293T ELG1-luciferase reporter, luminescence, 16 h; DNA damage induced by 5-fluorouridine; 2.3% of 330,000 active; further: potency means the concentration at half of the fitted maximal effect; nearly all actives have a fitted effect of over 55% in size
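Step one: seed 2,000 cells per well. Step two: pin-transfer compound or DMSO alongside 5-fluorouridine. Step three: incubate 16 hr, 37 °C, 5% CO2. Step four: add ONE-Glo, wait 30 min, read luminescence.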
VP16 counter – Gal4-VP16 reporter inhibition counter-screen; Drosophila S2 Gal4-VP16 UAS-luciferase, luminescence, 20 h; Potency, µM (series often up to 53.6 µM), without a hit: at the highest dose activity, negative = inhibition, actives largely listed as inhibitors; 3.5% of 310,000 active; AID 2546;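 further: Gal4-VP16 expression switched on by copper sulfate through the metallothionein promoter; potency means the concentration at half of the fitted maximal effect; nearly all actives have a fitted effect of over 50% in size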
DT40 TDP1 no CPT – qHTS for Inhibitors of human tyrosyl-DNA phosphodiesterase 1 (TDP1): qHTS in cells in absence of CPT; DT40 Tdp1-/- hTDP1 cells, no CPT, ATP luminescence, 48 h; Potency, µM (doses to about 46.2 µM), inactives show top-dose activity change, negative = growth inhibition, actives largely listed as inhibitors; 15% of 420,000 active; AID 686978, 2013; further: potency means the concentration at half of the fitted maximal effect; nearly all actives have a fitted effect of over 55% in size
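No-CPT arm: Tdp1-/-;hTDP1 DT40 cells (400/well) plus compounds, incubated ≥48 hr at 37 °C. Readout CellTiter-Glo luminescence.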
Starred values were filed as active, the others as inactive; ? = inconclusive; nt = no result given; [ ] = another dose, or the depositor's remark. Sampled rows, rich in hits. Any-hit rate of the full collection: about 21%. Unless noted, the call rests on the fitted dose curve; in most records, active means well fitted curve in the direction sought with a large enough effect; inconclusive means small, poorly fitted or top-dose-only effect, or another doubt; inactive means no such curve, though single readings can be large; an effect the other way counts as inactive or inconclusive. On the % scale 0 is the no-effect control and ±100 the full control effect.

SMILES	TDP1 cell CPT	RORg inh	IL1B secr inh	ELG1 repair inh	VP16 counter	DT40 TDP1 no CPT
CCn1c(CN2CCCCC2)nc2cc(NC(=O)c3cccc([N+](=O)[O-])c3)ccc21	18µM*	nt	nt	nt	nt	23µM*
COCCCNC(=O)COc1ccc2oc3c(c2c1)CCCC3	?	8%	-4	-7%	-5%	?
OC1C=CSc2nc3ccccc3n21 (stereo not given)	13µM*	-38%	?	0%	-2%	15µM*
CCOC(=O)c1cnc2ccc(C)cc2c1Sc1ccc(F)cc1	?	?	-12	0%	28µM*	?
Cc1cc(C)nc(/N=C(\N)Nc2ccc(-c3ccccc3)cc2)n1	7.3µM*	37%	nt	-17%	-7%	9.2µM*
Oc1ccc(C=NNC(=S)Nc2ccccc2)nc1	5.2µM*	nt	97	nt	nt	5.2µM*
C[C@H](NC(=O)OC(C)(C)C)c1nnc(SCC(=O)c2ccc(Cl)cc2)o1	16µM*	?	12	-15%	-29%	21µM*
COc1ccc(CN2C(=O)C(CC(=O)NC3CC3)CC(C(=O)N(C)C)=C2C)cc1 (stereo not given)	-8%	nt	6	nt	nt	-6%
CCCC1NC(=O)c2cccnc2-n2c1nc1ccc(Br)cc1c2=O (stereo not given)	-8%	nt	-17	nt	nt	?
COc1ccc(NC(=O)[C@@H]2CCCN2S(=O)(=O)c2ccc(Cl)cc2)cc1	?	nt	-3	-17%	nt	?
CCc1ccccc1NC(=S)N(CCN1CCOCC1)Cc1ccccc1F	?	16µM*	-12	2%	-6%	?
CCC1(C(N)=O)CC2C=CC1C2 (stereo not given)	-2%	nt	20	nt	nt	0%
C=CCC[C@@H](Cc1ccc(F)cc1)C(=O)OC[C@@H]1CCCN1C(=O)[C@@H](CC=C)CC(=O)N(CCO)Cc1ccccc1	16µM*	nt	-73*	?	nt	18µM*
COc1ccc(CCCNC(=O)C2Cc3c(-c4cccc(NC(C)=O)c4)ccnc3O2)cc1 (stereo not given)	5.8µM*	nt	31	nt	nt	3.7µM*
O=C(Cc1cccc(NC(=O)C2CCN(C(=O)C3CC3)CC2)c1)Nc1cccc(C(=O)N2CCCCC2)c1	-6%	nt	0	nt	nt	-6%
COc1cc(/C=N/NC(=S)NC2CC3C=CC2C3)cc(OC)c1OC (stereo not given)	?	1.8µM*	nt	18µM*	4.5µM*	?
Cc1ccc(Cl)cc1N1CCN(S(=O)(=O)c2cn(C)c(C)n2)CC1	-20%	nt	nt	nt	nt	?
CCCCN(CC)C(=O)Cn1nc(Cc2ccncc2)c2ccccc2c1=O	-10%	-1%	-21	-10%	3%	1%
CC(=O)c1ccc(Nc2c3c(nc4ccccc24)CCCC3)cc1	15µM*	-18%	0	?	-2%	18µM*
CC1CCN(Cc2nc(Cl)c3c4c(sc3n2)CCC4)CC1	18µM*	-29%	-96*	?	?	13µM*
CCCC(=O)Nc1ccc(C(=O)COC(=O)c2cc(C)oc2C)cc1	-2%	nt	-13	-9%	nt	-23%
COc1ccccc1CNc1ccc(-c2nc(-c3ccccn3)no2)cc1[N+](=O)[O-]	-18%	nt	nt	nt	nt	?
COc1ccc([C@H]2C[C@@H](O)[C@H](n3cc(C4CC4)nn3)CN2C(=O)C2CCCCC2)cc1	-24%	nt	-12	nt	nt	?
COc1ccc(OC(F)(F)F)cc1CC1(C)C(=O)Nc2ccc(S(=O)(=O)NC3CCCCC3)cc21 (stereo not given)	21µM*	nt	-22	nt	nt	?
CCOc1ccc(S(=O)(=O)Nc2ccc(-c3ccc(N4CCCC4)nn3)cc2)cc1	2%	nt	nt	nt	nt	-13%
SMILES	TDP1 cell CPT	RORg inh	IL1B secr inh	ELG1 repair inh	VP16 counter	DT40 TDP1 no CPT
Cc1cc(S(=O)(=O)N(Cc2ccc(C(C)C)cc2)CC2CCCO2)ccc1-n1cnnn1 (stereo not given)	?	2%	-79*	16µM*	-3%	-25%
COc1ccc(Cl)cc1C(=O)NCCN(C)C	-3%	18%	0	8%	5%	-6%
CN(CCO)C(=O)c1cn(C2CCN(Cc3ccc(C(F)(F)F)cc3)CC2)nn1	-14%	nt	nt	nt	nt	-14%
O=C(N/N=C/C(Br)=C/c1ccccc1)C1CC1	8.2µM*	?	-76*	?	?	13µM*
CC(=O)Nc1ccc(CN(C)c2c(C)nc3ccc(C(=O)NCCc4ccccn4)cn23)cc1	-27%	nt	-18	nt	nt	-23%
CCc1ccccc1NC(=O)Cn1nnc(-c2nc(-c3ccc(C)cc3)no2)c1N	-22%	nt	nt	nt	nt	-1%
CCN(CC)c1ccc(NC(=O)CCc2c(C)nc3ncnn3c2C)c(C)c1	-1%	nt	nt	nt	nt	?
O=C(CCCc1ccncc1)c1ccccc1	-28%	nt	17	nt	nt	-20%
Cn1ccnc1SCC(=O)N1CCN(S(=O)(=O)c2ccccc2)CC1	?	9%	17	3%	1%	18%
S=c1[nH]nc(-c2ccco2)n1/N=C/c1ccc(Cl)cc1Cl	-16%	5.6µM*	0	-2%	18µM*	-12%
CC1OC(CCc2cccc(Cl)c2)Cc2[nH]c(=S)[nH]c(=O)c21 (stereo not given)	?	nt	37	nt	nt	26µM*
